High-throughput results from PubChem.
Shown is part of a subset that was picked to be rich in hits.
nsP2pro inh = inhibitors of chikungunya virus nsP2 protease; Q8JUX6; FRET peptide cleavage, nsP2pro, fluorescence 1 h; Potency, µM (top dose mostly 24.9 µM), for inactives: top-dose activity change, negative = inhibition, actives largely listed as inhibitors; hit rate 1.1% among 31,000; calls by dose curve; also: nearly all actives have a fitted effect of over 60% in size
Target sequence (Q8JUX6 whole entry, looked up): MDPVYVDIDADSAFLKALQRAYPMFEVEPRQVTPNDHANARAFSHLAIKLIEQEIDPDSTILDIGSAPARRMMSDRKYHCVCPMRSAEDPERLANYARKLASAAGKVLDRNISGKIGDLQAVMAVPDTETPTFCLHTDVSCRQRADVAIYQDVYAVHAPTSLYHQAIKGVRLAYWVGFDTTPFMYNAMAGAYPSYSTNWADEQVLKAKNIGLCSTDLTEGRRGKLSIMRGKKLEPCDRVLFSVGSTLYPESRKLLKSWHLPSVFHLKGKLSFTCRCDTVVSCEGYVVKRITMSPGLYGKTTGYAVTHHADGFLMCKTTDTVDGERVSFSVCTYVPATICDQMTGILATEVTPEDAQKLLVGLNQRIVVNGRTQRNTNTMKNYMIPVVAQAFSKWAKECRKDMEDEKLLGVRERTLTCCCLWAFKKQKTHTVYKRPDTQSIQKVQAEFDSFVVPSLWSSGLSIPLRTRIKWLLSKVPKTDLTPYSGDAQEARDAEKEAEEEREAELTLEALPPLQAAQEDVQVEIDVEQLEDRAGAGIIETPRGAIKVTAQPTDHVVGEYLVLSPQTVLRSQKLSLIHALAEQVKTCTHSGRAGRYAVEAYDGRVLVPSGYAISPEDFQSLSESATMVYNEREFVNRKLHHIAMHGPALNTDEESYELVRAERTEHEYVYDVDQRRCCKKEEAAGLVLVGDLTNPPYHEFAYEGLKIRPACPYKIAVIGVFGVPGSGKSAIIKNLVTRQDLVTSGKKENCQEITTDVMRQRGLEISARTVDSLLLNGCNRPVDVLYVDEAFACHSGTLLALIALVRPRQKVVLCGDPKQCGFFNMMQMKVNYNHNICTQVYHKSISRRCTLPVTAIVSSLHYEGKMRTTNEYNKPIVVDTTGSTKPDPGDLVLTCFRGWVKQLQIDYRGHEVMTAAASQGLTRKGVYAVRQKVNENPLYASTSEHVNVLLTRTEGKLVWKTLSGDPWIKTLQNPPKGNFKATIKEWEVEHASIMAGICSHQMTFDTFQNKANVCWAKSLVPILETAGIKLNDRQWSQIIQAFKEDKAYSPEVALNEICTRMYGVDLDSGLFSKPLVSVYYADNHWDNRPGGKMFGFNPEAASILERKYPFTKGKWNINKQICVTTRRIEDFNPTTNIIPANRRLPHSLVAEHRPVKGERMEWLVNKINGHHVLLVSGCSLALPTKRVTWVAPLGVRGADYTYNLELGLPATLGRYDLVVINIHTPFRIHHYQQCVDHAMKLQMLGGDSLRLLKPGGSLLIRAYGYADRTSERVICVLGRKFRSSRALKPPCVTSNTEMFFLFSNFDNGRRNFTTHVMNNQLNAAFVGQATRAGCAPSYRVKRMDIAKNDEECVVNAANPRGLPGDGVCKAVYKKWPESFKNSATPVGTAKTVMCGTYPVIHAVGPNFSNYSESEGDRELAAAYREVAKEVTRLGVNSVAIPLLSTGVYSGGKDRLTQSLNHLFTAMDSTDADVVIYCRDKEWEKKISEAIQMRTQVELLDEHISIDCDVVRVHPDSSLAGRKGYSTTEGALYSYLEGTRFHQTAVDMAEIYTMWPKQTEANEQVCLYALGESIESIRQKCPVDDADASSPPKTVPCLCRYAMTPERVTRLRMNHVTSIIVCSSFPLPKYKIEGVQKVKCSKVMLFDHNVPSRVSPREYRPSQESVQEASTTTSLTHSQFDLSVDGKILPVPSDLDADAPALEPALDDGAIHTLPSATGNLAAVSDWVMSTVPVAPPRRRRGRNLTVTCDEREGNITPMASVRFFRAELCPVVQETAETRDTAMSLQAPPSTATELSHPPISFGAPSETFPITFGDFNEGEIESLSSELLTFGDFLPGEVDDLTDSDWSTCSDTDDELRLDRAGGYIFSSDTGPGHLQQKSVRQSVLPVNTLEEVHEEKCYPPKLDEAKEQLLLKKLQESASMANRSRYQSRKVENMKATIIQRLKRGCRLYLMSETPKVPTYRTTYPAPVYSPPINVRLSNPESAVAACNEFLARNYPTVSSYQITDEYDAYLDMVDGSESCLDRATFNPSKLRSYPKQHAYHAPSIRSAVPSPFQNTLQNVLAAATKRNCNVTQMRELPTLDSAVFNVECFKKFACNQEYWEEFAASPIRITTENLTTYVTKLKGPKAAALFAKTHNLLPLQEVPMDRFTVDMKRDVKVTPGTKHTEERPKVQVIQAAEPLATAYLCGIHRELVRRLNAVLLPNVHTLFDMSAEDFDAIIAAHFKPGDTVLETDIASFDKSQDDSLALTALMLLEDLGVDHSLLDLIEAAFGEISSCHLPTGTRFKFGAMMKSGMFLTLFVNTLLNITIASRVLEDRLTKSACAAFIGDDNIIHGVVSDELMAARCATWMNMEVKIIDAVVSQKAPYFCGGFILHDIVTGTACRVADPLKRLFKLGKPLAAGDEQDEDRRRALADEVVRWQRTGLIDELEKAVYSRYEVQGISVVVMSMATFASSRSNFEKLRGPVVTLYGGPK
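Purified recombinant nsP2pro (150 nM final) in 10 mM Tris-HCl pH 8.0 with 0.01% Tween 20 was preincubated 15 min at room temperature with compound (7 concentrations, up to 25 uM). FRET peptide 2 substrate (2.5 uM final) was then added; fluorescence was read after 1 h.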
* hit, by the source's call; i = inactive; ! = not confirmed by another sample; [ ] = another dose, or the depositor's remark. % is scaled to controls: 0 for no effect and ±100 for the full control effect; potency is read from the fitted curve at half-maximal effect.

SMILES	nsP2pro inh
O=C(Nc1ccc(F)cc1)c1cc(-c2ccc[nH]2)n[nH]1	10µM*
O=C(CCc1c[nH]c2ccccc12)N1CC(N(Cc2ccccc2)C2CCOCC2)C1	-7.6%
COc1ccc(-c2cc3c(cn2)CN(CCc2ccccc2)CCN3)cc1OC	i
C=C1C(=O)O[C@@H]2/C=C(\CO)CC/C=C(\CO)[C@H](OC(C)=O)C(OC(=O)C(C)CC)C12 (stereo not given in full)	-2.8%[10 µM]
Cc1cccc(Nc2ccccc2C(=O)O)c1C	1.1%
C=C(C)C(=O)OC1C(OC(C)=O)/C(C=O)=C\CC/C(CO)=C/C2OC(=O)C(=C)C21 (stereo not given)	1.36µM*
OC(COc1ccccc1CNCC1CCOCC1)CN1CCSCC1 (stereo not given)	2.1%
O=C(O)c1cc(O)c(O)c(O)c1	12.4µM*!
O=C(NCc1ccnc2[nH]ccc12)c1ccc(Cl)cc1	14.1µM*
NCc1ccccc1CC(=O)N[C@@H]1C(=O)N2C(C(=O)O)=C(CSc3nnnn3CC(=O)O)CS[C@H]12	12.4µM*
COc1ccc(C(=O)n2nc(-c3ccc(Cl)cc3)nc2NCc2ccco2)cc1	-14.2%
CC(C)c1nn2c(=O)cc(COC(=O)c3ccco3)nc2s1	12.6µM*
CC1=C(C)C(=O)C(CC[C@](C)(O)CCC[C@H](C)CCC[C@H](C)CCCC(C)C)=C(C)C1=O	-6.8%
Cc1nn(-c2ccccc2[N+](=O)[O-])c(C)c1[C@@H]1C=C[C@@H](NCc2ccc(C(C)C)cc2)C1	30.0%[39.2 µM]
CN(C)c1ccc(-c2nc3ccccc3s2)cc1	i
O=C1c2ccccc2NC(c2ccc(-c3ccc(F)cc3)o2)N1O (stereo not given)	-4.3%
O=C(N[C@H]1CO[C@H]2[C@@H]1OC[C@@H]2Nc1nccc(-c2ccco2)n1)c1ccco1	1µM*
COc1cc(/C=C/C(=O)OC2CC(OC(C)=O)C(OC(C)=O)C3C2CCC2C(=O)OC(c4ccoc4)CC23C)ccc1O[C@@H]1O[C@H](CO)[C@@H](O)[C@H](O)[C@H]1O (stereo not given in full)	-22.5%[10 µM]
CC(C)(C)[C@H](NC(=O)C(F)(F)F)C(=O)N1C[C@H]2[C@@H]([C@H]1C(=O)N[C@H](C#N)C[C@@H]1CCNC1=O)C2(C)C	-6.0%
CC(N)Cc1c[nH]c2ccccc12 (stereo not given)	-12.2%
Cc1ccc(S(=O)(=O)Nc2cnccc2C(=O)Nc2nc(-c3cccc(Cl)c3)cs2)cc1	i
CCCOc1nccnc1NC1CCN(C(=O)c2cccnc2)CC1	i
CN1CCN(Cc2ccc(-c3cnc4[nH]cc(-c5ccc6[nH]ccc6c5)c4c3)cc2)CC1	105.1%
COc1cccc(NC(=S)N2CCN(c3ccc4ccccc4n3)CC2)n1	-14.4%
O=S(=O)(O)c1ccccc1	-0.8%
SMILES	nsP2pro inh
Cc1ccc(CN2CC(Oc3cccc(C(=O)N4CCOCC4)c3)C2)s1	-12.0%
OCCN1C[C@H](O)[C@@H](O)[C@H](O)[C@H]1CO	-8.3%
Cc1ccsc1C(=O)N1CCCC(CN2CCCC2)CC1 (stereo not given)	4.6%
CCOC(=O)N1CCc2c(sc(NCc3cccs3)c2C(=O)Nc2cc(OC)ccc2OC)C1	11.2µM*
CCN1CCN(c2ncc3c(n2)CCN(Cc2ccc(OC)c(OC)c2)C3)CC1	11.2µM*
COc1cc(C2Oc3c(OC)cc(CCCO)cc3C2CO)ccc1O (stereo not given)	81.4%
CC(C)c1nn2c(=O)cc(COC(=O)c3ccc4c(c3)OCO4)nc2s1	-28.9%
CC(=O)c1ccc(N2CCN(c3ccc(NC(=O)c4ccc(F)cc4)cc3C(=O)O)CC2)cc1	36.2%
COc1ccc(CN2COc3ccc4c(oc(=O)c5ccccc54)c3C2)cc1OC	-27.7%
FC(F)(F)c1ccccc1-c1nc(NCc2ccc(Cl)cc2)c2ccccc2n1	i
Cc1cc(NC(=O)c2cccc(NC(=O)/C=C/CN(C)C)c2)ccc1Nc1nccc(-c2cccnc2)n1	215.2%
Cc1nc2c(NC3CCN(C(=O)c4cnccn4)CC3)cccn2n1	11.2µM*
Cc1nc(CNc2ncnc3ccc(-c4oc(-c5ccccc5)nc4C)cc23)cs1	i
CCN1CCN(c2ncc3c(n2)CCN(Cc2ccc(Br)s2)C3)CC1	46.4%
CCOC(=O)c1cnn(-c2ccccc2)c1NC(=O)c1cc2nc(-c3ccco3)cc(C(F)(F)Cl)n2n1	11.1µM*
Cn1cc(-c2cnc(Nc3ccc(F)c(Cl)c3)c3c2CCO3)cn1	8.91µM*
O=C(O)c1ccc(-c2ccc3ncnc(NCc4nccs4)c3c2)o1	11.2µM*
CCc1ccc(CN2CCc3nc(N4CCN(CC)CC4)ncc3C2)cc1	23.0%
COc1ccc2sc(NC(c3ccc(OC(F)F)cc3)c3ccc4cccnc4c3O)nc2c1 (stereo not given)	167.6%
COCCN1C(=O)c2ccccc2C(C(=O)Nc2ccc3[nH]ccc3c2)C12CCCC2 (stereo not given)	-0.1%
COc1ccc(C(=O)n2nc(-c3ccco3)nc2NCc2cccs2)cc1OC	12.6µM*
O[C@@H]1CO[C@H]2[C@@H]1OC[C@@H]2n1nnnc1Sc1ncccn1	-12.8%[39.2 µM]
CC(=O)N1CCc2sc(C(=O)NC3CCN(Cc4ccccc4)CC3)cc2C1	1.0%
OC(CN1CCN(c2cccc(Cl)c2)CC1)C(c1ccccc1)c1ccccc1 (stereo not given)	28.6%
O=C(Nc1ccccc1)Nc1ccc(-c2ccc(C(=O)C3CCCC3C(=O)O)cc2)cc1 (stereo not given)	98.6%
SMILES	nsP2pro inh
C=C1C(=O)O[C@@H]2/C=C(/C)CC3C=C(C[C@H](OC(=O)/C(C)=C\C)[C@@H]12)C(=O)O3 (stereo not given in full)	-29.5%
O=S(=O)(Nc1nccs1)c1ccc(Nc2nc(-c3ccc(F)cc3)cs2)cc1	i
Cc1noc(C)c1S(=O)(=O)Nc1cnccc1C(=O)Nc1nc(-c2ccccc2)cs1	3.2%
Cc1nc2cnccn2c1C(=O)N1CCC(C#N)CC1	-2.4%[39.2 µM]
Oc1ccccc1-c1cc(C2=CCOCC2)c2cncn2c1	-5.3%[39.2 µM]
N[C@@H](CC(=O)N1CCc2c(nc(C(F)(F)F)nc2C(F)(F)F)C1)CN1CC(F)(F)CCC1=O	-12.0%
CCCCC(C)(O)CC=C[C@H]1[C@H](O)CC(=O)[C@H]1CCCCCCC(=O)OC (stereo not given in full)	1.4%
Cc1ccc(OCCn2c(CCNC(=O)c3cccc4cc[nH]c34)nc3ccccc32)cc1	-17.2%
CC1(C)O[C@]23C[C@H]1C[C@H](OC(=O)c1ccoc1)[C@]2(C)[C@@H](OC(=O)c1ccoc1)CCC3(C)O (stereo not given in full)	2.1%[10 µM]
CCc1nnc([C@@H]2CC(F)(F)CN2Cc2cccn2C)o1	-16.4%
CC(=O)N1CCN(C(=S)Nc2cc(C)ccn2)CC1	-5.7%
Cn1cc(-c2cc3c(N4CCN(c5ncc([C@@](C)(N)c6ccc(F)cc6)cn5)CC4)ncnn3c2)cn1	11.6%
CC1=CC(=O)CC2C1(O)CCC(C)C21CC(c2ccoc2)OC1=O (stereo not given)	33.1%
C=C1C(OC(=O)/C(C)=C\C)[C@@]23CCC4[C@@](C)(CCC[C@@]4(C)C(=O)O)C2CC[C@H]1C3OC(C)=O (stereo not given in full)	-10.8%[10 µM]
